Each structure is given as a SMILES string. Values joined by “and” are separate entries in the source; they are usually repeats but may differ in a detail not shown here. Identical values can stand only once. Counter-ions that a name gives are not always drawn. ± gives the standard deviation of the averaged measurements. Whole data set: some 1,900 compounds, median “relative cell viability (CellTiter-Glo), compound alone” near 1, cut for the lowest 2% near 0.16. This is one part of a sample in which the lowest values are shown more often than they occur.

The assay concerns Hep3B. Briefly: relative cell viability (CellTiter-Glo), compound alone (fraction); higher = more viable cells (less growth inhibition). The note with it: cabozantinib 0 µM; 4 days.
Consider `CNc1nc(Nc2cnn([C@H]3CCN(C4COC4)C[C@@H]3F)c2Cl)ncc1C(F)(F)F`, for which the relative cell viability is 1.14 ± 0.02.
Regarding `Clc1ccc(C2(c3ccc(-c4cn[nH]c4)cc3)CCNCC2)cc1`, the relative cell viability amounted to 0.972 ± 0.2.
As for `CC1=C(C(=O)OC2CCCCC2)C(c2ccc([N+](=O)[O-])cc2)C2=C(CC(C)(C)CC2=O)N1` (stereo unspecified), the relative cell viability was 1.19 ± 0.022.
Consider `COC(=O)C1=CO[C@@H](O[C@@H]2O[C@H](CO)[C@@H](O)[C@H](O)[C@H]2O)[C@@H]2C(CO)=CC[C@H]12` [Geniposide], for which the relative cell viability was determined as 1.11 ± 0.078.
As to `COc1ccc(NS(=O)(=O)c2sc3ccc(Cl)cc3c2C)cc1N1CCNCC1`, the relative cell viability is 0.974 ± 0.19.
On to `CCNC(=O)C#Cc1ccc2c(C(=Nc3ccc(CN(C)C)cc3)c3ccccc3)c(O)[nH]c2c1`, for which the relative cell viability was determined as 0.278 ± 0.007.
The same measure for `CCOC(=O)CCNc1cc(N2CCc3ccccc3CC2)nc(-c2ccccn2)n1`: 0.742 ± 0.084.
The same measure for `Cc1cc(OCc2nnc(SC3CCCC3)n2-c2cccnc2)ccc1-c1ccc(S(C)(=O)=O)cc1`: 1.07 ± 0.024.
Turning to `CCOC(=O)Nc1cc(-c2ccc(C)c(NS(C)(=O)=O)c2)nn2c(C)nnc12` [Bromosporine], the relative cell viability stood at 0.851 ± 0.044.
`CCc1c(O)cc(O)c(C(=O)c2ccc(OCCN3CCOCC3)c(OC)c2)c1CC(=O)N(CCOC)CCOC` gave a relative cell viability of 0.48 ± 0.01.
In the case of `COC(=O)C[C@H](NC(=O)[C@H](C)NC(=O)[C@@H](NC(=O)OCc1ccccc1)C(C)C)C(=O)CF`, the relative cell viability is 1 ± 0.094.
Consider `NC(=O)c1cccc2[nH]c(-c3ccc(C4CCCN4)cc3F)nc12` (stereo unspecified), for which the relative cell viability came out at 0.981 ± 0.079.
Regarding `NC1=N[C@@](c2cccc(-c3cncnc3)c2)(c2ccnc(C(F)F)c2)c2cccc(F)c21`, the relative cell viability turned out to be 1.34 ± 0.037.
`COc1cccc2c1C(=O)c1c(O)c3c(c(O)c1C2=O)C[C@@](O)(C(C)=O)C[C@@H]3O[C@H]1C[C@H](N)[C@H](O)[C@H](C)O1` [Daunorubicin HCl] gave a relative cell viability of 0.0682 ± 0.0026.
The same measure for `COc1cccc2c1C(=O)c1c(O)c3c(c(O)c1C2=O)C[C@@](O)(C(=O)CO)C[C@@H]3O[C@H]1C[C@H](N)[C@@H](O)[C@H](C)O1` [Epirubicin HCl]: 0.0641 ± 0.0026; for `COc1cccc2c1C(=O)c1c(O)c3c(c(O)c1C2=O)C[C@@](O)(C(=O)CO)C[C@@H]3O[C@H]1C[C@H](N)[C@H](O)[C@H](C)O1` [Doxorubicin (Adriamycin)]: 0.144 ± 0.0086.
As to `COc1cccc2c1C(=O)c1c(O)c3c(c(O)c1C2=O)C[C@@](O)(C(=O)CO)C[C@@H]3O[C@H]1C[C@H](N)[C@H](O[C@@H]2CCCCO2)[C@H](C)O1` [Pirarubicin], the relative cell viability turned out to be 0.157 ± 0.078.
The compound `O=C(O)c1cc(I)ccc1NC(=O)[C@H](Cc1ccccc1)NCc1ccccc1` showed a relative cell viability of 1.03 ± 0.032.
Turning to `C=CC(=O)N1CCC(Oc2cc3c(Nc4ccc(Cl)c(Cl)c4F)ncnc3cc2OC)CC1` [Poziotinib (HM781-36B)], the relative cell viability is 0.933 ± 0.022.
The compound `CN(C)CCN1C(=O)c2cccc3cc(N)cc(c23)C1=O` [Amonafide] returned a relative cell viability of 1.22 ± 0.09.
To `C=CC(=O)Nc1ccc2ncnc(Nc3ccc(OCc4cccc(F)c4)c(Cl)c3)c2c1` belongs 1.41 ± 0.053.
As to `COc1cc(C(=O)NC2CCCNC2)cc(OC)c1OC` (stereo unspecified) [Troxipide], the relative cell viability is 1.07 ± 0.12.
In turn, `NC(=O)Nc1sc(-c2ccc(F)cc2)cc1C(N)=O` registered a relative cell viability of 1.1 ± 0.043.
Turning to `NC(=O)Nc1cc(-c2cccc(F)c2)sc1C(=O)N[C@H]1CCCNC1`, the relative cell viability turned out to be 0.151 ± 0.016.
Take `O=C(NO)c1cccc(C(=O)NCCc2ccccc2)c1`: the relative cell viability amounted to 1.16 ± 0.059.
To `COc1cc2ncc(-c3ccccc3)nc2cc1OC` [Tyrphostin AG 1296] belongs 1 ± 0.02; to `Nc1nccc2c1ncn2C1C=C(CO)C(O)C1O` (stereo unspecified) [3-Deazaneplanocin A (DZNeP)], 0.933 ± 0.013; to `Cc1nc(C#Cc2ccnc(Cl)c2)c(C)n1-c1ccc(OC(F)(F)F)cc1`, 1 ± 0.056.
The same measure for `O=C(/C=C/c1ccc2ccccc2n1)c1ccncc1`: 0.167 ± 0.0076; for `CCOC(=O)n1ccn(C)c1=S` [Carbimazole]: 1.02 ± 0.14.
The same measure for `COc1nc(N)nc2c1ncn2[C@@H]1O[C@H](CO)[C@@H](O)[C@@H]1O` [Nelarabine]: 1.1 ± 0.035; for `COc1ccc(C[C@H](N)C(=O)N[C@H]2[C@@H](O)[C@H](n3cnc4c(N(C)C)ncnc43)O[C@@H]2CO)cc1` [Puromycin 2HCl]: 0.0517 ± 0.001.
In the case of `CNc1ncnc2c1ncn2[C@@H]1O[C@H](CO)[C@@H](O)[C@H]1O` [N6-methyladenosine (m6A)], the relative cell viability stood at 1.15 ± 0.042.
In the case of `c1cc(-c2cnn3cc(-c4ccc(N5CCNCC5)cc4)cnc23)c2cccnc2c1`, the relative cell viability is 0.142 ± 0.013.
`COc1cc(-c2cc(-c3ccc(N4CCNCC4)cc3)cnc2C)cc(OC)c1OC` had a relative cell viability of 0.937 ± 0.023.
To `COc1ccc(-c2cnc3c(-c4cccc5ncccc45)cnn3c2)cc1` belongs 1.31 ± 0.03.
The compound `CCCNCC(O)COc1ccccc1C(=O)CCc1ccccc1` (stereo unspecified) [Propafenone HCl] returned a relative cell viability of 0.855 ± 0.07.
The same measure for `Cc1cc(-c2ccc(CC(=O)Nc3ccc(-c4cccnc4)cc3)cc2)ccn1`: 1.268 ± 0.0057; for `CC(C=CC(=O)NO)=CC(C)C(=O)c1ccc(N(C)C)cc1` (stereo unspecified) [Trichostatin A (TSA)]: 0.131 ± 0.019.
The compound `CN1CCN(c2ccc(Nc3cc(-c4cccc(-n5ccc6cc(C7CC7)cc(F)c6c5=O)c4CO)cn(C)c3=O)nc2)CC1` yielded a relative cell viability of 1.1 ± 0.14.
In the case of `Cc1cc(NC(=O)c2cccc(NC(=O)/C=C/CN(C)C)c2)ccc1Nc1nccc(-c2cccnc2)n1`, the relative cell viability was determined as 0.837 ± 0.011.
`O=C(c1cncc(Br)c1)N1CCC(N2CCCC2)CC1` displayed a relative cell viability of 1.03 ± 0.058.
`O=C(COc1cccc2c(=O)[nH]ccc12)c1ccccc1` returned a relative cell viability of 1.16 ± 0.033.
`CC(C)c1ccc(NC(=O)Cn2cnc3c2c(=O)n(C)c(=O)n3C)cc1` came in with a relative cell viability of 1.02 ± 0.041.
`Cc1ccc(C(=O)N(CCCN)[C@@H](c2oc3cc(Cl)ccc3c(=O)c2Cc2ccccc2)C(C)C)cc1` returned a relative cell viability of 0.245 ± 0.0053.
In turn, `CC1=C(C(=O)Nc2cc3cn[nH]c3cc2F)C(c2ccc(C(F)(F)F)cc2)CC(=O)N1` (stereo unspecified) showed a relative cell viability of 1.3 ± 0.16.
Take `CN(C)C(=S)NN=C(c1ccccn1)c1ccccn1`: the relative cell viability is 0.265 ± 0.025.
`C/C(=N\NC(=S)N1CCC1)c1ccccn1`: the relative cell viability was 0.0813 ± 0.0087.
To `CCN(CC)C(=S)SSC(=S)N(CC)CC` [Disulfiram] belongs 0.134 ± 0.012; to `CN1CCN(c2ccc(OC(F)(F)F)c(Nc3ncc4c(n3)-c3c(c(C(N)=O)nn3CCO)CC4)c2)CC1`, 0.48 ± 0.02.
The same measure for `O=C(N/N=C/c1ccc(O)c(O)c1)c1cc2ccccc2cc1O` [Dynasore]: 0.932 ± 0.05; for `Cc1nc2c([nH]1)-c1ccccc1N(C(=O)c1ccc(NC(=O)c3ccccc3-c3ccccc3)cc1)CC2` [Conivaptan HCl]: 1.12 ± 0.15; for `C[C@@H](O[C@H]1OCCN(Cc2nn(P(=O)(O)O)c(=O)[nH]2)[C@H]1c1ccc(F)cc1)c1cc(C(F)(F)F)cc(C(F)(F)F)c1` [Fosaprepitant dimeglumine salt]: 1.04 ± 0.1.
The same measure for `O=C(O)C1=CO[C@@H](O[C@@H]2O[C@H](CO)[C@@H](O)[C@H](O)[C@H]2O)[C@@H]2C(CO)=CC[C@H]12` [Geniposidic acid]: 1.04 ± 0.16.
In turn, `CNC(=O)c1ccccc1Nc1nc(Nc2ccc(N3CCOCC3)cc2OC)ncc1Cl` registered a relative cell viability of 0.273 ± 0.0076.
Turning to `COc1cc(N2CCC(N)CC2)ccc1Nc1ncc(Cl)c(-c2c[nH]c3ccccc23)n1`, the relative cell viability stood at 0.138 ± 0.00027.
As to `CCOc1cc(N2CCC(O)CC2)ccc1Nc1ncc2c(n1)N(C)c1ccccc1C(=O)N2C`, the relative cell viability is 1.14 ± 0.05.
Consider `Nc1ncnc2c1C(=O)N(c1ccc([C@H]3CC[C@H](CC(=O)O)CC3)cc1)CCO2`, for which the relative cell viability stood at 1.289 ± 0.0053.
The same measure for `CC(C)C[C@H](NP(=O)(O)O[C@@H]1O[C@@H](C)[C@H](O)[C@@H](O)[C@H]1O)C(=O)N[C@@H](Cc1c[nH]c2ccccc12)C(=O)O` [Phosphoramidon Disodium Salt]: 1.169 ± 0.0058; for `Cn1nnc2c(C(N)=O)ncn2c1=O` [Temozolomide]: 1.25 ± 0.15; for `Cc1cc(N2CCOCC2)ccc1Nc1nc(NC2CCCCC2)c2[nH]cnc2n1`: 0.971 ± 0.072.
`CC(C)(C)c1ccc(-c2nc3ccccc3[nH]2)cc1` showed a relative cell viability of 0.591 ± 0.042.
As for `COc1cc2c(c(OC)c1OC)-c1c(cc3c(c1OC)OCO3)CC(C)C(C)C2` (stereo unspecified) [Schisandrin B (Sch B)], the relative cell viability was 0.988 ± 0.053.
`Nc1ccc2ncnc(NCCc3ccc(Oc4ccccc4)cc3)c2c1` returned a relative cell viability of 1.22 ± 0.066.
The compound `Cn1nnc(-c2ccc3c(c2)[nH]c2nc(Cc4ccccc4)nc(NC4CCC(N)CC4)c23)n1` (stereo unspecified) came in with a relative cell viability of 0.194 ± 0.0028.
On to `CN(C)CCC[C@@]1(c2ccc(F)cc2)OCc2cc(C#N)ccc21` [Escitalopram Oxalate], for which the relative cell viability came out at 1.13 ± 0.13.
For `N#CSc1cc(SC#N)c(N)nc1N`, the relative cell viability worked out at 1.061 ± 0.0035.
To `CCOC(=O)c1ccc(N2NC(=O)C(=Cc3ccc([N+](=O)[O-])o3)C2=O)cc1` belongs 0.977 ± 0.14; to `Cn1cc(-c2ccc3c(c2)CCN3C(=O)Cc2cccc(C(F)(F)F)c2)c2c(N)ncnc21`, 1.34 ± 0.066.
On to `CC(C)(C)c1cc(C(=O)C(C#N)=NNc2cccc(Cl)c2)no1`, for which the relative cell viability worked out at 1.11 ± 0.17.
To `O=C(NC1CCNCC1)c1n[nH]cc1NC(=O)c1c(Cl)cccc1Cl` belongs 0.157 and 0.162.
Consider `O=C(NC1CCOCC1)c1ccc(-c2cc(-c3c[nH]nc3-c3ccccn3)ccn2)cc1`, for which the relative cell viability was determined as 1.23 ± 0.2.
In the case of `CC(=O)OCOC(=O)CN(CC(=O)OCOC(C)=O)c1ccccc1OCCOc1ccccc1N(CC(=O)OCOC(C)=O)CC(=O)OCOC(C)=O`, the relative cell viability came to 1.12 ± 0.016.
As to `CNC(=O)[C@@H](c1ccccc1)N1CCc2cc(OC)c(OC)cc2[C@@H]1CCc1ccc(C(F)(F)F)cc1` [Almorexant HCl], the relative cell viability stood at 1.19 ± 0.11.
The same measure for `Cc1c(N(C)C)c(=O)n(-c2ccccc2)n1C` [Amidopyrine]: 1.07 ± 0.062; for `COc1ccc2c(Oc3ccc(NC(=O)c4c(C)n(CC(C)(C)O)n(-c5ccccc5)c4=O)nc3)ccnc2c1`: 1.16 ± 0.024.
In the case of `O=C(NNc1nc2cc(F)ccc2n2cccc12)c1cnccn1`, the relative cell viability was determined as 0.383 ± 0.013.
In turn, `C=C1C(=O)[C@]23[C@H](O)[C@H]1CC[C@H]2[C@@]12CO[C@]3(O)[C@@H](O)[C@@H]1C(C)(C)CC[C@@H]2O` [Oridonin] showed a relative cell viability of 0.9649 ± 0.0085.
Take `CCS(=O)(=O)N1CC(CC#N)(n2cc(-c3ncnc4[nH]ccc34)cn2)C1`: the relative cell viability stood at 0.983 ± 0.088.
`CO[C@H]1/C=C\C=C(/C)C(=O)NC2=CC(=O)C(NCCN(C)C)=C(C[C@@H](C)C[C@H](OC)[C@H](O)[C@@H](C)/C=C(\C)[C@@H]1OC(N)=O)C2=O` [17-DMAG (Alvespimycin) HCl]: the relative cell viability came to 0.267 ± 0.043.
Regarding `CN1CC[C@H](c2c(O)cc(O)c3c(=O)cc(-c4ccccc4Cl)oc23)[C@H](O)C1` [Flavopiridol (Alvocidib)], the relative cell viability was 0.143 ± 0.043.
The compound `CN1CC[C@H](c2c(O)cc(O)c3c(=O)cc(-c4ccccc4Cl)oc23)[C@H](O)C1` [Flavopiridol HCl] had a relative cell viability of 0.183 ± 0.015.
The same measure for `CC(=O)N1c2ccc(-c3ccc(C(=O)O)cc3)cc2[C@H](Nc2ccc(Cl)cc2)C[C@@H]1C`: 0.698 ± 0.027; for `N#Cc1c(NC(=O)c2cccc3ccccc23)sc2c1CCCC2` [JNK Inhibitor IX]: 1.1 ± 0.056.
Take `Cc1cc2c(cc1CC(=O)c1sccc1S(=O)(=O)Nc1onc(C)c1Cl)OCO2` [Sitaxentan sodium]: the relative cell viability was 1.18 ± 0.062.
`COc1cc(OC)c2c(=O)[nH]c(-c3cc(C)c(OCCO)c(C)c3)nc2c1`: the relative cell viability worked out at 0.805 ± 0.0086.

Source of the values: the supplement of paper PMC9399229.
